Laboratory results from PubChem BioAssay (NCATS).
Inconclusive results are not listed. Unmarked numbers belong to inactive results. Calls of active or inactive are those of the source. Calls follow the shape of the dose curve; as a rule, active = well fitted inhibition curve with a large enough effect in the signal ratio, with a control signal flat (not every such curve was filed as active); inconclusive = small, poorly fitted or top-dose-only effect, or effect the other way, or a change in a side signal; inactive = no such curve, though single readings can be large or run the other way; the % refers to the signal ratio.

What follows are molecules tested against Peroxisome proliferator-activated receptor delta (Homo sapiens) (UniProt Q03181) (assay: qHTS assay for small molecule antagonists of peroxisome proliferator-activated receptor delta signaling (AID 588535)). Details: HEK293T PPARd-UAS-bla, beta-lactamase FRET ratio, 18 h; series mostly up to 76.7 µM; activity change, negative = inhibition: at the top concentration.
Description: NIH Chemical Genomics Center [NCGC] U.S. Environmental Protection Agency [EPA] National Institutes of Environmental Health Sciences [NIEHS] National Toxicology Program [NTP] NCGC Assay Overview The Peroxisome proliferator-activated receptors (PPARs) are lipid-activated transcription factors of the nuclear receptor superfamily with three distinct subtypes namely PPAR alpha, PPAR delta (also called PPAR beta) and PPAR gamma. All these subtypes heterodimerizes with Retinoid X receptor (RXR) and have different physiological functions. […] This role of PPAR delta implicates the potential use of its ligands in the treatment of metabolic disorders.
NCGC Assay Protocol Summary Using a beta-lactamase reporter-gene under control Peroxisome Proliferator-Activated Receptor delta (PPAR-delta) response element, a cell-based assay [GeneBLAzer (PPAR-delta-UAS-bla assay developed by Invitrogen] was used to measure PPAR-delta ligands signaling. GeneBLAzer PPAR-delta-UAS-bla HEK293T cells were used with assay medium containing 2% charcoal/dextran FBS. The assay was performed in clear bottom black Greiner 1536-well plates. Library compounds were measured for their ability to inhibit the reporter gene activity. Compounds were screened in a titration series in 1536-well format. The fluorescence intensity (405 nm excitation, 460/530 nm emission) was measured using an EnVision plate reader. […] Concentration-response titration points for each compound were fitted to the Hill equation yielding concentrations of half-maximal inhibition (IC50) and maximal response (efficacy) values. qHTS protocol for PPAR-delta beta-lactamase assay in antagonist mode [Step] [Parameter] [Value] [Description] 1. Reagent; 5 uL; 4000 cells/well 2. Incubation; 37 C for 5 hrs 3. Compounds; 23 nL; 0.59 nM to 92 uM 4. […] Incubation; 37 C for 18 hrs 7. Detection reagent; 1 uL of CCF4-dye 8. Incubation; RT for 2 hrs 9. Detection; Fluorescence; Envision plate reader

Peroxisome proliferator-activated receptor delta (Homo sapiens), sequence (Q03181 whole entry, looked up): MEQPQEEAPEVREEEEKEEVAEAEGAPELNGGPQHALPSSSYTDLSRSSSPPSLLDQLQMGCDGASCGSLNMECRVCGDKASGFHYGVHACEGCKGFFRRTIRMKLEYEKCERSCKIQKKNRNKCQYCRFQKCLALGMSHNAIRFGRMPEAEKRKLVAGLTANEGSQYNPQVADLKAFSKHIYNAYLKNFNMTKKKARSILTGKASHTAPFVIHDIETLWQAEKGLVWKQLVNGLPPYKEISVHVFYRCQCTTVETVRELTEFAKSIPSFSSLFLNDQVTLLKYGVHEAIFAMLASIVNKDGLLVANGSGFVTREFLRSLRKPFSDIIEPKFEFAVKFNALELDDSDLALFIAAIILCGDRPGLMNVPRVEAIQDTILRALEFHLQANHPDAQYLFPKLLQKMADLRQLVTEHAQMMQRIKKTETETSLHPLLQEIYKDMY

Compound | activity change, negative = inhibition [%] | Potency
C=CC(=O)OCC(C)OCC(C)OCC(C)OC(=O)C=C (stereo not given) | 26 | –
Cc1ccc(N)c(S(=O)(=O)O)c1 | 25.9 | –
CC(C)(N=C=O)c1cccc(C(C)(C)N=C=O)c1 | 2.63 | –
C/C=C/C=C/CCCCCCCO | 8.72 | –
O=c1n(CCO)c(=O)n(CCO)c(=O)n1CCO | 8.89 | –
O=C(OCCOCCOC(=O)c1ccccc1)c1ccccc1 | 18.9 | –
CS(=O)(=O)c1ccc(Cl)cc1 | 1.52 | –
OCCOCCOCCOCCOCCO | 2.8 | –
CC1(C)C(C=C(Cl)Cl)[C@H]1C(=O)OCc1cccc(Oc2ccccc2)c1 (stereo not given in full) | 12.6 | –
CCOC(=O)COc1cc(-n2ncc(C(F)(F)F)c(C)c2=O)c(F)cc1Cl | 10.7 | –
CCCCCCc1ccc(N)cc1 | 16.4 | –
O=C(Cl)c1ccc(C(=O)Cl)cc1 | 12.7 | –
CCCCCCCCCCCCCCN | 3.11 | –
O=C(OCC1CCC2OC2C1)C1CCC2OC2C1 (stereo not given) | 5.14 | –
COC(=O)c1ccccc1C(=O)O | 10.4 | –
CS/C(=N\O)C(=O)N(C)C | 10.5 | –
CCC(O)OCCCOC (stereo not given) | 1.29 | –
COc1cc(Cl)c(OC)cc1N | 2.04 | –
CC1=CC2C3CC(C=C3C)C2C1 (stereo not given) | -2.37 | –
C[Si]1(C)O[Si](C)(C)O[Si](C)(C)O[Si](C)(C)O[Si](C)(C)O1 | 2.59 | –

Compound | activity change, negative = inhibition [%] | Potency
CCCCOC(=O)[C@@H](C)Oc1ccc(Oc2ccc(C(F)(F)F)cn2)cc1 | – | inactive
CCCCCCCCCCCCN | 14.6 | –
CC(C)C(=O)OC(=O)C(C)C | 11.2 | –
Clc1nc(Cl)c(Cl)c(Cl)c1Cl | 14.3 | –
CCCCC(CC)COC(=O)c1ccc(C(=O)OCC(CC)CCCC)cc1 (stereo not given) | -5.63 | –
CCCCCCCC/C=C\CCCCCCCC(=O)OC | 1.44 | –
CCCCC(CC)COP(=O)(O)OCC(CC)CCCC (stereo not given) | 7.43 | –
CC(=O)OC1CCC(C(C)(C)C)CC1 (stereo not given) | -12.4 | –
C/C=C/C/C=C\CCCCCCCCOC(C)=O | 7.78 | –
Cc1ccc2c(c1)C(=O)OC2=O | 12.9 | –
CCCC/C=C\CCCCCCCCO | 31.6 | –
CCCCCCCCCCCC[N+](C)(C)C | -32.6 | –
CCC(C)OC(=O)N1CCCCC1CCO (stereo not given) | 26.9 | –
O=C(O)C(Oc1ccc(Cl)cc1)Oc1ccc(Cl)cc1 | 8.55 | –
NCCCCCCCCCCC(=O)O | 10.1 | –
C=CC(=O)OCC[N+](C)(C)C | 12 | –
C[N+](C)(C)CC(O)CCl (stereo not given) | -17.2 | –
CC(=O)N(CCN(C(C)=O)C(C)=O)C(C)=O | 9.88 | –
O=[N+]([O-])c1ccc(O)cc1C(F)(F)F | -32.9 | –
CCCCCCCCCCCCCCCCN(C)C | 19.5 | –
